Data on 93 compounds can be found in PubChem BioAssay AID488899 (Broad Institute, 2010).

In all, about 330,000 compounds went through this assay and about 2,800 (0.85%) were called active. What follows is part of a selection rich in actives, with near analogues and random picks from the rest. A number with no mark means an inactive call.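 How the source made its calls: active means mean inhibition across replicates of 60% or more, whatever share of single replicates reaches that level; inconclusive means some that reach 60%, reason not given; inactive means mean inhibition across replicates below 60%.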

A short description of this experiment: inhibitors of MITF-dependent TRPM1 promoter reporter, primary screen, cell-based, SK-MEL-5, single point, luciferase (AID 488899). As to conditions: SK-MEL-5 TRPM1 promoter luciferase, 24 h; at 12.5 µM; hits give high values.
On to `CC1=NNC(=O)C1CCC(=O)N/N=C(\C)c1ccc(Cl)cc1` (stereo not drawn), for which the inhibition was 2.4%.

Regarding `Cc1ccc(N2C(=O)CC(Nc3cccc4ccccc34)C2=O)cc1` (stereo not drawn), the inhibition is 8.42%. Under `Cc1cc(-c2n[nH]c(=S)n2/N=C/C(Br)=C/c2ccccc2)n[nH]1` stands 71.3% (active); under `COCCN1C(=O)C(=O)/C(=C(/O)c2ccc(S(=O)(=O)N3CCOCC3)cc2)C1c1ccc(O)c(OC)c1` (stereo not drawn), -1.49%; under `CN(C)c1ccc(CSc2ccccc2)cc1`, -111%. Take `O=C(COC(=O)C1CCN(S(=O)(=O)c2ccc3c(c2)OCCO3)CC1)Nc1ccccc1OC(F)F`: the inhibition was -1.73%.

As to `COCC(=O)N(C)[C@H]1C[C@H]2c3cc(Oc4ccccc4C)ccc3CCN2C(=O)[C@H]1[C@H](C)O`, the inhibition was -16.5%. For the compound `CCCOc1ccc(/C=N/NC(=O)C2CC2)c(OCCC)c1`, the inhibition is -7.21%. The figure for `CC1CCCN(C(=O)CN2C(=O)c3ccccc3S2(=O)=O)C1` (stereo not drawn) is 11.4%. Turning to `CSc1ccccc1NC(=O)C(C)N1C(=O)c2ccccc2S1(=O)=O` (stereo not drawn), the inhibition was 0.029%. The figure for `O=C(CNCc1ccc(Cl)cc1)Nc1cccc(C(=O)O)c1` is 2.1%; for `COc1ccc(CS(=O)/C(Cl)=C(/Cl)C(=O)Nc2ccc(OC)nc2)cc1` (stereo not drawn) it is 99.4% (active). For the compound `COCCN(Cc1cc2cc3c(cc2nc1Cl)OCO3)C(=O)c1cccc(C)c1`, the inhibition is 10%. Under `O=[N+]([O-])/C=C/c1ccc2c(ccn2Cc2ccccc2)c1` stands 69.6% (active).

For `COC(C[C@H](O)CC(=O)COCc1ccccc1)OC`, the inhibition is -3.12%. Under `Cc1ccc(-c2nn(C(C)(C)C)c3ncnc(N)c23)cc1` stands 3.91%; under `C#CCOCCOCCOCCNc1nc(N2CCN(C(=O)CCCCCCCCCCNC(=O)[C@H]([C@@H](C)CC)n3cc(CCCCN=C(N)N)nn3)CC2)nc(N2CCN(C(=O)CCCCCCCCCCNC(=O)[C@H](CO)n3cc(CCCSC)nn3)CC2)n1`, 72.9% (active); under `COc1ccc(CC(=O)NC2CCSc3ccccc32)cc1OC` (stereo not drawn), 3.11%.

With `COc1cc(C#Cc2ccc3cc(CCCO)oc(=O)c3c2)cc(OC)c1`, the inhibition was -11.2%. Under `CCCC/C(C)=N/NC(=O)NC1CCCCC1` stands 4.57%. The figure for `CN(C)CCCN(C(=O)c1ccc(S(=O)(=O)N2CCCCCC2)cc1)c1nc2ccc(Br)cc2s1` is 92.8% (active). The figure for `OC(COc1ccc(Br)cc1)CN1CCCC1` (stereo not drawn) is -0.089%.

`COC(=O)C1=C(NC(=O)C(C)(C)C)CCS1`: the inhibition was -3.02%. The figure for `CN1c2ccc(C=O)c3c(C=O)ccc(c23)N(C)C1(C)C` is 96.4% (active). The figure for `N#Cc1nc(N)nc(N(c2ccccc2)c2ccccc2)n1` is 10.4%; for `S=C(NCCCc1ccccc1)Nc1ccc(Br)cc1` it is -6.26%; for `CC(=O)c1ccc(N2CCN(C(=O)CCNC(=O)Cn3ccc4ccccc4c3=O)CC2)cc1` it is 0.055%. The figure for `Oc1c(CN2CCN(c3ccc(F)cc3)CC2)cc(Cl)c2cccnc12` is 70.7% (active); for `Clc1ccc(C[n+]2cc(-c3ccc(Cl)cc3)n3c2CCC3)cc1` it is 47.5%; for `O=C(CN1CCOc2ccccc21)N1CCC(Cc2ccccc2)CC1` it is 5.49%.

Regarding `COc1ccc(C(=O)OCC(=O)c2cc(C)n(CC3CCCO3)c2C)cc1[N+](=O)[O-]` (stereo not drawn), the inhibition was -13.5%. The figure for `Cc1nn(Cc2ccc(Cl)cc2)c(Cl)c1/C=N/NC(=O)c1cccnc1` is 18.6%. The figure for `CC(C)(C)c1ccc(OC2=CS(=O)(=O)c3ccccc32)cc1` is -25.6%; for `COc1ccc(S(=O)(=O)N2CCOCC2)cc1NC(=O)c1ccc(OCC(C)C)c(OC)c1` it is -3.59%; for `CCOc1nc(NCCN2CCOCC2)nc(Nc2ccc(C)cc2)n1` it is -2.25%. In the case of `C=C(C)C(=O)O[C@H]1C/C(C)=C\C(=O)/C=C(\C)[C@H](O)[C@@H]2OC(=O)C(=C)[C@@H]21`, the inhibition is 85.9% (active). Regarding `Cc1cc([N+](=O)[O-])c(=O)[nH]c1C`, the inhibition was -0.774%. As for `Cc1cccc(N(C(=O)Cn2nnc(-c3ccc(C)o3)n2)C(C(=O)NC2CCCC2)c2ccncc2)c1` (stereo not drawn), the inhibition was 3.32%. On to `CC(C)(C)c1cc(C(=O)N/N=C/c2ccc([N+](=O)[O-])s2)n[nH]1`, for which the inhibition was 85.1% (active). The figure for `CC1(C)C(=O)C2(CCCCC2)C(=O)OC1c1cccs1` (stereo not drawn) is 4.16%. The figure for `Cc1c(C)n(Cc2ccc(Cl)cc2)c2ccc(C(=O)NCCCN3CCOCC3)cc12` is 1.78%; for `COc1cc(/C=C2\Oc3ccc(C#Cc4ccc(O)cc4)cc3C2=O)cc(OC)c1` it is 73.1% (active); for `COc1cc(OC)cc(C(=O)NNC(=O)CCOc2ccccc2OC)c1` it is -4.37%.

For the compound `CCOc1ccc(CN2CCNC(=O)C2CC(=O)NCCCC2CCCC2)cc1` (stereo not drawn), the inhibition is -18.3%. `CCc1ccc(NC(=O)CN2CCC(C(=O)c3ccc(OC)cc3)CC2)cc1`: the inhibition was 16.5%. Under `Cc1ccc(CN(Cc2cccnc2)C(=S)Nc2cc(Cl)ccc2C)cc1` stands 1.58%. The figure for `CC(=O)/C(=N\Nc1ccc(Cl)cc1Cl)Sc1cccc2cccnc12` is 65.6% (active); for `CCN(CC)CCCN=Cc1c(O)n(-c2ccc(C)cc2)c(=O)c2ccccc12` it is -6.61%.

Consider `CC(=NNC(=O)c1ccncc1)c1ccc(Cl)c(Cl)c1`, for which the inhibition was -7.3%. Under `O=C(/C=C/c1ccc([N+](=O)[O-])o1)NNC(=O)c1ccc(F)cc1` stands 80.8% (active); under `CCOC(=O)c1ccc(NC(=O)c2c(N)n(C)c(=O)[nH]c2=O)cc1`, -48.3%; under `CN(C)CCCN(C(=O)c1ccc(S(=O)(=O)N2CCCc3ccccc32)cc1)c1nc2ccc(F)cc2s1`, 70.8% (active). With `N#CC1(Nc2ccc(-c3ccc(Cl)cc3)cc2)CCCC1`, the inhibition was -58.9%. Under `O=C(C[C@H]1C/C=C\C[C@@H](NC(=O)OCC2c3ccccc3-c3ccccc32)C(=O)O[C@@H](c2ccccc2)CNC1=O)N[C@H](CO)Cc1ccccc1` stands 86.8% (active); under `Cc1ccccc1-n1nc(C)c2c1N=C1C(Cl)=CC(Cl)=CN1C2c1ccc(C(=O)O)cc1` (stereo not drawn), 5.65%. The figure for `COc1ccc(CNC(=O)C[C@H]2C[C@H](C(=O)N3CCOCC3)[C@@]3(CCC4CCCC4)c4[nH]c5ccc(Cl)cc5c4CCN3C2=O)cc1OC` is 72.7% (active); for `Cc1cc(=O)[nH]c2nnnn12` it is -4.79%; for `CC[C@]1(O)CC2CN(CCc3c([nH]c4ccccc34)[C@@](C(=O)OC)(c3cc4c(cc3OC)N(C=O)[C@H]3[C@@](O)(C(=O)OC)[C@H](OC(C)=O)[C@]5(CC)C=CCN6CC[C@]43[C@@H]65)C2)C1` (stereo partly drawn) it is 45.8%. Under `Cc1[nH]c2c(C(=O)N3CCCC(CCC(=O)NCc4ccccc4F)C3)cccc2c1C` (stereo not drawn) stands -16%; under `Cc1ccc(-c2cn3cc([N+](=O)[O-])ccc3n2)cc1`, 48.1%.

Turning to `CC1C(=O)N(Cc2ccccc2)c2ccccc2N1C(=O)c1ccccc1` (stereo not drawn), the inhibition is 8.87%. The figure for `CCOC(=O)N1CCN(C(=O)c2ccc3c(=O)n(CCc4ccc(OC)c(OC)c4)c(=O)[nH]c3c2)CC1` is 2.29%. Consider `CCOc1ccc(NC(=O)CSc2nc3ccccc3c(=O)n2Cc2cccs2)cc1`, for which the inhibition is 9.83%.

For the compound `CCOCCCn1c(NN)nc2ccccc2c1=O`, the inhibition is 10.3%. Under `C/C=N/N(c1ccccc1)c1ccccc1` stands 2.93%. Under `Cc1ccc2c(O)c(Cc3ccccc3)c(=O)[nH]c2n1` stands 2.8%. Under `N/C(=N\OC(=O)Nc1ccccc1)c1ccno1` stands -14%; under `CN(/N=C/c1ccccc1)C(=S)c1ccccc1`, 1.77%; under `Cc1ccc(CS(=O)(=O)c2ncc(Cl)c(C(=O)Nc3nnc(C)s3)n2)cc1`, 85.4% (active).

For `Cn1c(NC(=O)c2ccccc2)nc2ccccc21`, the inhibition is -26.1%. Under `O=C(NCCc1ccc(C(F)(F)F)cc1)c1ccc2c(c1)OCO2` stands -3.11%. Take `Cc1cc2oc(=O)cc(CN3CCN(Cc4ccccc4)CC3)c2cc1C`: the inhibition was -7.61%. The figure for `CN(CC(=O)Nc1ccc(F)c(F)c1F)C(=O)Cn1cnc2c1c(=O)n(C)c(=O)n2C` is -2.69%. The figure for `O=C(O)c1ccc(S(=O)(=O)c2ccccc2)s1` is 11.8%. For `COC(=O)c1ccc(NCc2cc(O)ccc2O)cc1`, the inhibition is -5.57%. Under `CCN(C(=O)COC(=O)c1c(NC(C)=O)sc(C)c1C)C1CCS(=O)(=O)C1` (stereo not drawn) stands 11%; under `C=CCNc1cnn(-c2ccc(C)cc2)c(=O)c1Cl`, -110%. The figure for `O=[N+]([O-])c1ccccc1/C=C/CN1CCC(O)CC1` is -6.15%; for `N/C(=N\S(=O)(=O)c1ccc(Cl)cc1)N1CCOCC1` it is 1.47%. As for `O=C1C=C(NS(=O)(=O)c2ccccc2)C(=O)c2ccccc21`, the inhibition is 65.7% (active). Under `COc1ccc(C(=O)NCC(=O)N/N=C/c2ccc([N+](=O)[O-])o2)cc1OC` stands 10.3%; under `S=C(NCc1cccnc1)Nc1ccc(Cl)cc1Cl`, -6.79%; under `CC(C)(C)NC(=O)COc1ccc(CNc2ccc3[nH]c(=O)[nH]c3c2)cc1`, 0.891%. For the compound `COc1cc2c(cc1O)C(SC)=NC(C)(C)C2`, the inhibition was 73.8% (active). The figure for `O=C(CCl)Nc1ccc(Sc2ccc(NC(=O)CCl)cc2)cc1` is 88.6% (active); for `CCN(CC)S(=O)(=O)c1ccc(Cl)c(NC(=O)c2ccncc2)c1` it is 0.4%. The figure for `Cc1ccc(S(=O)(=O)N(CC(=O)Nc2cccc([N+](=O)[O-])c2)Cc2ccc(Cl)cc2)cc1` is 15.8%.

In the case of `CCOc1cc(N2CCOCC2)c(OCC)cc1NC(=O)COc1cccc2cccnc12`, the inhibition was 83.8% (active).

As for `Cc1cc(C)cc(OCC(=O)NNC(=O)c2cc3ccccc3oc2=O)c1`, the inhibition is -14.8%. The figure for `CCCOc1ccc(C(=O)CCC(=O)OC(C)C(=O)Nc2ccc(NC(C)=O)cc2)cc1` (stereo not drawn) is -26%.

For the compound `CCn1nnc2cc(C(=O)Nc3ccc(C(=O)OC(C)C)cc3)ccc21`, the inhibition was 21.6%. For the compound `Fc1ccccc1/C=N/Nc1cc(N2CCCCC2)ncn1`, the inhibition was -35%. The figure for `CCn1c(CC(=O)Nc2ccc(C)cc2)nnc1SCC(=O)Nc1nc(C)cs1` is 6.57%.

As a reminder, the inhibition is the change of the read-out against control, counted positive when it falls.
